HCMV antiviral: inhibitors of human cytomegalovirus. activity change, negative = inhibition, % at 57.5 µM. actives 4.5% (n = 410,000). AID 1259415. HFF cells, HCMV-luciferase reporter, 72 h; active compounds read low; in the data active = activity change below about -60%; inconclusive = no clear call, values can overlap the other calls; inactive = above about -39%
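Human foreskin fibroblasts infected with luciferase-reporter HCMV at MOI 1 PFU/cell, compounds at two doses. Luciferase measured 72 h post infection; normalized to buffer-only basal and Salinomycin (10uM) controls.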
FMDV antiviral: blocks foot and mouth disease virus | actives 1.2% (n = 410,000) | AID 1159524 | FMDV antiviral cell-based qHTS | Potency, µM (doses to about 57.9 µM), actives largely listed as inhibitors; calls by dose curve; tested in HEK293T cells; note: read-out not given here; nearly all actives have a fitted effect of over 45% in size
Giardia FBPA inh: Giardia lamblia aldolase inhibition | AID 2451 | actives 0.71% (n = 290,000) | Potency, µM (titrated, usually from 59.6 µM), hits mostly inhibitors | A8B2U2 | purified Giardia FBPA; note: nearly all actives have a fitted effect of over 55% in size
Target sequence (A8B2U2 whole entry, looked up): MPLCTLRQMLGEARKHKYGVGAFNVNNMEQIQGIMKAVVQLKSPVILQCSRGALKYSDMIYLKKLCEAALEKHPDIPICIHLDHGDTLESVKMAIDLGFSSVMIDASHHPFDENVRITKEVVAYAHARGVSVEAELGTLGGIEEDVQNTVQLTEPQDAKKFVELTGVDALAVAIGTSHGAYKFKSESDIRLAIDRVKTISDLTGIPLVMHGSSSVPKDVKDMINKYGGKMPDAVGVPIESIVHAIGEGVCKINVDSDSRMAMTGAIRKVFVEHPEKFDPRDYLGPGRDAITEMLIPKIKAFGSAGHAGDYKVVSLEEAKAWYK
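40 nM FBPA preincubated 10 min at RT with compound (up to 57.5 uM final), then substrate plus GAPDH/TPI/NAD/arsenate coupling and diaphorase/resazurin added. Fluorescence read after 20 min at RT, 525/598 nm.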
HCV inh: inhibitors of hepatitis C virus infection. Huh7.5.1 HCVcc-Cre infection, luciferase reporter, 44 h. Potency, µM (top dose mostly 41.8 µM), actives largely listed as inhibitors. actives 3.4% (n = 340,000). AID 651820
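Whole-lifecycle infectious HCVcc-Cre system; cells 1,000/well, compound then virus (~0.5 moi) added 4 h after plating, 44 h culture. Luciferase read 15 sec following 15 min substrate incubation, room temp.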
VACV mCherry inh: vaccinia inhibition (mCherry reporter). Vaccinia virus mCherry reporter infection, fluorescence. Potency, µM (series often up to 36.5 µM), actives largely listed as inhibitors. actives 0.63% (n = 310,000); calls by dose curve; tested in A549 cells; note: nearly all actives have a fitted effect of over 35% in size
Vaccinia Venus: vaccinia inhibition (Venus reporter); actives 0.46% (n = 330,000); Vaccinia virus Venus reporter expression, fluorescence; Potency, µM (doses to about 36.5 µM), most hits filed as inhibitors; AID 720580; calls by dose curve; tested in A549 cells; note: nearly all actives have a fitted effect of over 30% in size
Numbers stand for hits; n = inactive; u = inconclusive; x = not tested or not shown; + = active, no number; ! = not confirmed by another sample; [ ] = remark or other dose. The list is not random: actives were taken first. Their share in the collection is about 7.5%. Unless noted, calls come from the whole dose curve; as a rule, active = well fitted curve in the direction sought with a large enough effect; inconclusive = small, poorly fitted or top-dose-only effect, or another doubt; inactive = no such curve, though single readings can be large; an effect the other way counts as inactive or inconclusive.

SMILES	HCMV antiviral	FMDV antiviral	Giardia FBPA inh	HCV inh	VACV mCherry inh	Vaccinia Venus
CCc1nn(C(C)C(=O)N2CCc3ccccc3C2)c(=O)c2cc3occc3n12 (stereo not given)	n	n	n	n	n	n
Cc1cc(C)cc(NC(=O)c2cnn(-c3ccc(C)c(C)c3)c2C2CCNCC2)c1	-93	n	x	x	n[7.34 µM]	n[7.34 µM]
COc1cc(-c2cc(NC=O)c3ncc(-c4ccc(C(C)=O)cc4)n3c2)ccc1O	n	n	x	x	10µM	11µM
Cc1ccc(/C=C/C(=O)Nc2ccc([N+](=O)[O-])cc2)o1	n	n	n	n	u	n
COC(=O)c1cccc(Nc2c(-c3ccc(O)c(OC)c3)nc3nc[nH]n23)c1	n	n	x	x	n	n
COC(=O)c1cc(NC(=O)Cn2nc(-c3ccc(C)c(C)c3)ccc2=O)cc(C(=O)OC)c1	n	n	x	x	u	n
CC(C(=O)N(C)C1CCS(=O)(=O)C1)N1C(=O)/C(=C/c2cccs2)SC1=S (stereo not given)	n	u	n	n	x	x
CC(=O)[C@@]1(O)CCC2C3CC[C@H]4C[C@@H](O)CC[C@]4(C)C3CC[C@@]21C (stereo not given in full)	n	n	x	n	n	n
Oc1ccc(/C=N/Nc2nc(N3CCCCCC3)nc(N3CCCCCC3)n2)c(O)c1	-89	u	n	u	u	n
CC(C)CNc1ncnc2c1ncn2[C@H]1CN(Cc2ccc3c(c2)OCO3)C[C@@H](CO)O1	-66	n	x	x	n	n
COC(=O)[C@H]1[C@H]2CC3c4[nH]c5ccccc5c4CCN3C[C@@H]2CC[C@@H]1O (stereo not given in full)	x	x	n	x	x	x
CC(=O)c1ccccc1OCCCOc1cccc2cccnc12	-83	n	x	u	x	x
COC(=O)c1ccccc1NC(=O)c1ccc(NS(C)(=O)=O)cc1	n	n	n	11µM	x	n
CCc1nnc(NS(=O)(=O)c2ccc(Nc3ccc4nonc4c3[N+](=O)[O-])cc2)s1	n	n	n	n	n	n
CCOC(=O)c1ccc(NC(=O)c2ccc(NS(C)(=O)=O)cc2)cc1	u	x	n	11µM	n	n
COc1ncnc2c1ncn2CCCNC1CCN(Cc2ccccc2)CC1	n	n	x	x	n	n
CCOC(=O)c1ccc(NS(=O)(=O)c2ccc3c(c2)n(C)c(=O)n3C)cc1	-67!	n	n	n	n	n
FC(F)(F)c1cccc(-c2nnc(-c3ccccc3)c(N3CCOCC3)n2)c1	n	n	n	10µM	x	x
Cc1cc(N/N=C/c2cccc(Br)c2)nc2ccccc12	n	n	n	n	n	n
CC(=O)N1CCN2C(=O)C1CCCC(=O)c1cc(C3CCCCC3)ccc12 (stereo not given)	n	n	n	n	x	x
COc1cccc(-c2cc(NC=O)c3ncc(-c4cc(OC)c(OC)c(OC)c4)n3c2)c1	-81	u	x	x	u	u
COc1cc(CNc2nc3c(C)cc(C)cc3s2)ccc1O	n	n	n	u	n	n
C#CCSc1nnnn1-c1cccc(Cl)c1	n	n	n	25.1µM	n	n
CCOC(=O)[C@@H]1[C@H]2COc3cc(OC)ccc3[C@@H]2N2C(=O)N(c3cccc(C)c3)C(=O)[C@]12C	n	n	x	n	n	n
CC1CCCCc2nc3c(c(=O)n21)CCCC3 (stereo not given)	u	n	x	x	n	n
SMILES	HCMV antiviral	FMDV antiviral	Giardia FBPA inh	HCV inh	VACV mCherry inh	Vaccinia Venus
CCOC(=O)C1CCN(C(=O)COc2ccc(N(C)S(=O)(=O)c3ccc(C)cc3)cc2)CC1	-102	n	n	n	n	n
NC(=S)N/N=C/c1ccc2ccccc2c1	n	n	u	n	0.355µM	1µM
CCCCCn1c(N)c(C(=O)NCCN2CCOCC2)c2nc3ccccc3nc21	n	u	n	n	x	u
COc1ccc(CN2CCC(C(=O)c3ccc(Cl)cc3)CC2)cc1	n	n	n	11.2µM	x	x
O=C(CCC(=O)N1CCSc2ccccc21)NCc1ccccc1Cl	-62	n	x	x	n	n
CC(C)CNc1ncnc2c1ncn2[C@H]1CN(Cc2cccc3ccccc23)C[C@@H](CO)O1	-70	n	x	x	n	n
O=C(Nc1ccc2c(c1)oc1ccccc12)C1CC1	n	n	n	10µM	n	n
c1ccc(-c2cc3nc(NCC4CC4)nc(NCC4CCCCC4)c3s2)cc1	-92	u	x	x	n	u
Oc1ccc2c(c1)[C@@]13CCCCC1[C@@H](C2)N(CC1CCC1)CC3 (stereo not given in full)	x	x	n	x	x	x
FC(F)Sc1ccc(-n2cc(-c3ccccc3)[n+]3c2CCC3)cc1	n	u	n	u	n	n
COC(=O)C(c1ccccc1)(c1cn(C)c2c(C)cccc12)C(Nc1ccccc1)c1ccccc1 (stereo not given)	n	x	x	x	x	x
O=[N+]([O-])c1ccc(Sc2ccncn2)c([N+](=O)[O-])c1	-86	28µM	x	x	n	u
COC(=O)c1ccc(CO/N=C/c2ccc(OC)cc2)o1	n	n	n	n	n	n
CCOc1cc(/C=C2\CN(CC)C/C(=C\c3ccc(O)c(OCC)c3)C2=O)ccc1O	-101	10µM	n	4.5µM	u	n
S=C(NCc1ccc(Cl)cc1)Nc1ccncc1	u	n	x	6.31µM	x	x
Cc1ccc(NC(=O)N2C3CCCC2CC(NC(=O)C2CC2)C3)cc1 (stereo not given)	n	n	n	n	n	n
CCCS(=O)(=O)NC(=O)C1(C)CCCN(C(=O)CCc2cccs2)C1 (stereo not given)	n	n	x	x	n	n
CC(=NNC(=S)N1CC2CCC(CC2)C1)c1nccs1	-63	n	x	u	u	u
CCCCCCn1c(N)c(C(=O)NCCN2CCOCC2)c2nc3ccccc3nc21	n	11µM	n	u	x	u
CCCN(CCC)C(=O)CSc1nc2ccccc2c(=O)n1C1CCCC1	u	n	n	11µM	x	x
Cc1cccn2c(=O)c3cc(C(=O)NCc4ccc(F)cc4)c(=N)n(CCCN4CCOCC4)c3nc12	n	4.5µM	x	u	n	n
O=C(Nc1ccc(Br)c(Cl)c1)C1CC1	-62	n	n	u	x	x
O=C(Nc1ccccc1)C1=C[C@H](c2ccc3c(c2)OCO3)C[C@H](OCc2ccc(CO)cc2)O1	n	n	n	u	n	n
CC(=O)c1c(N2CCN(c3ccc(F)cc3)CC2)nc(=S)n(Cc2ccccc2)c1C	-68	u	n	u	n	n
CC(=O)Nc1ccc(CNc2nc(NC(C)C)nc3cc(-c4ccccc4)sc23)cc1	-98	n	x	x	u	11µM
CCC1CCCCN1C(=O)COc1ccc(N(C)S(=O)(=O)c2ccc(C)cc2)cc1 (stereo not given)	n	u	n	10µM	x	x
Cc1cc2nc(N3CCC(NC(C)c4nc(-c5ccccn5)no4)CC3)nc(C)c2cc1C (stereo not given)	x	n	x	x	n	n
CCN(C(=O)C(C)N1C(=O)/C(=C/c2cccs2)SC1=S)C1CCS(=O)(=O)C1 (stereo not given)	-63	n	x	n	x	x
